Where “and” joins values, the source holds several entries; their conditions need not be identical. Equal values may be shown once. The panel holds about 83,000 compounds, 20% with a hit somewhere; the sample as a whole holds those more often.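 How to read the values: 0–100, growth inhibition (40 = 60% inhibited); 0, no net growth; -100 to 0, cell death (-40 = 40% of starting cells died; -100 = all dead).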 Calls of active or inactive are those of the source. Rule for the calls: active = growth percent below 10; inactive = the rest.
What follows are molecules tested on MDA-MB-468 breast (assay: NCI-60 one-dose screen, 48 h (100 = growth as untreated, 0 = no growth, -100 = all killed)). Conditions: 10 µM unless noted.

| SMILES | growth |
| --- | --- |
| Nc1ccc(Nc2ncnc3sc4c(c23)CCN(Cc2ccccc2)C4)cc1 | 90.4% (inactive) |
| NC(=O)C(O)(c1ccccc1)c1ccccc1 | 95.1% (inactive) |
| O=c1ccc2nc(-c3ccccc3)nn(-c3ccccn3)c-2c1 | -65.2% (active) |
| C=C1C(=O)O[C@H]2[C@H]1CC/C(COC(=O)CCCCCCCC(=O)OC/C1=C/CC[C@@]3(C)O[C@H]3[C@H]3OC(=O)C(=C)[C@@H]3CC1)=C\CC[C@@]1(C)O[C@@H]21 | -21.6% (active) |
| COc1ccc(Cn2cc(C(=O)N=Nc3c(O)[nH]c4ccc(Br)cc34)nn2)cc1 | 96.8% (inactive) |
| O=C(NCc1ccccc1)c1cccc([N+](=O)[O-])c1 | 93.8% (inactive) |
| N#CC1=C(N)Oc2c(ccc3ccccc23)C1c1ccc([N+](=O)[O-])cc1 (stereo not given) | 90% (inactive) |
| CC1(C)CC[C@]2(C(=O)O)CC[C@]3(C)[C@H](CC[C@@H]4[C@@]5(C)CCC(=O)C(C)(C)[C@@H]5CC[C@]43C)[C@H]2[C@H]1OC(=O)C(F)(F)F | -71% [100 µM] (active) |
| O=C1c2ccccc2-c2nccc3cc(Cl)nc1c23 | -87.2% (active) |
| COc1ccc(/C=C/c2nc(Nc3cccc(NC(C)=O)c3)c3ccccc3n2)cc1 | 67.1% (inactive) |
| O=C(Nc1ccc(Cl)c(Cl)c1)NC(CO)(CO)CO | 95.9% (inactive) |
| Cc1cc2nc3ccc(=[N+](C)C)cc-3sc2cc1N | -13.4% (active) and -40.6% (active) |
| Clc1ccc(C2CC(c3cccc(Nc4ccncc4)c3)=NN2c2ccccc2)cc1 (stereo not given) | 61.6% (inactive) |
| O=C1NC(=O)c2c1c1c3ccccc3[nH]c1c1oc3cc(Br)ccc3c21 | 62.6% (inactive) |
| CSCCC(NC(=O)C(Cl)Cl)C(=O)O (stereo not given) | 94.6% (inactive) |
| N[C@@H](CO)C(=O)O | 103% (inactive) |
| CCN(CC)CCNc1ccc(CO)c2sc3ccccc3c(=O)c12 | -41.4% (active) |
| CCCCCCCCCCCCCC[n+]1ccc2c(C)c3c(c(C)c2c1)c1cc(O)ccc1n3CC | -63.6% (active) |
| O=C1/C(=C/c2ccc(Br)cc2)COc2ccc(O)c(O)c21 | -51.8% (active) |
| CCCCc1ccc(C(O)(CCN2CC3CCC(CC3)C2)c2ccccc2)cc1 (stereo not given) | 97.4% (inactive) |

| SMILES | growth |
| --- | --- |
| C=C(C)[C@@H]1CC[C@]2(C(=O)O)CC[C@]3(C)[C@H](CC[C@@H]4[C@@]5(C)C/C(=C/c6ccc(OC)cc6)C(=O)C(C)(C)[C@@H]5CC[C@]43C)[C@@H]12 | 0.722% (active) |
| CC1Cc2cc(F)ccc2-n2cccc21 (stereo not given) | 136% (inactive) |
| O=c1c2cc(-c3ccccc3)sc2nc2sc(-c3ccccc3)nn12 | 101% (inactive) |
| O=c1oc2ccc(Br)cc2c(=O)n1-c1ccc(F)cc1F | -2.96% (active) |
| COC(=O)/C=C1/SC(=Nc2ccc(C)cc2)N(CCc2c[nH]c3ccc(O)cc23)C1=O | 48% (inactive) |
| CC(C)C(C(=O)NCCN1CCOCC1)N1C(=O)/C(=C/c2ccc(Br)cc2)SC1=S (stereo not given) | 99.2% (inactive) |
| Nc1n[nH]c2cccc(C#Cc3cccc(NC(=O)c4cc(F)cc(C(F)(F)F)c4)c3)c12 | 92.2% (inactive) |
| Nc1c(C(=O)Nc2ccccc2)sc2nc3c(cc12)CN(C(=O)OCc1ccccc1)CC3 | 63.8% (inactive) |
| CCOC(=O)c1ccc(NC2=C(Cl)C(=O)c3nc(C)ccc3C2=O)cc1 | -24.6% (active) |
| COc1cc2c(cc1O)CC[C@@H]1[C@@H]2CC[C@]2(C)[C@@H](OCCN(C)C)CC[C@@H]12 | 19.3% (inactive) |
| COc1ccc(Nc2nc3ccc(NC(=O)NC4CCCCC4)cc3[nH]c2=O)cc1 | 96% (inactive) |
| COc1ccc(/C(C)=C(\c2ccc(OCCN3CCCCCC3)cc2)c2ccc(OC(=O)c3ccccc3)cc2)cc1 | 61.3% (inactive) |
| COc1ccc(/C=C/C(=O)c2cccc(OCCCCOc3cccc(C(=O)/C=C/c4ccc(OC)c(OC)c4)c3)c2)cc1OC | 23.1% (inactive) |
| CC1(C)N=C(N)N=C(N)N1c1cccc(OCCOc2cccc([N+](=O)[O-])c2)c1 | 25.1% (inactive) |
| COc1cc(/C=C/c2cc(/C=C/c3ccc(O)c(OC)c3)n(-c3c(C)cccc3C)c(=O)n2)ccc1O | -16.4% (active) |
| CCCCc1n(Cc2ccc3ccccc3c2)c2ccccc2[n+]1Cc1ccc2ccccc2c1 | -78.1% (active) |
| Nc1ncnc2c1c(C(F)(F)F)cn2[C@@H]1O[C@H](CO)[C@@H](O)[C@H]1O | -41.1% (active) |
| COc1ccc(/C=C(/c2ccccc2)[N+](=O)[O-])cc1 | -77.6% (active) |
| Cc1ccc(-c2nc(/C=N/Nc3cc(C)nc4ccc(Cl)cc34)c(C)o2)cc1 | -76% (active) |
| C[C@@H](NC(=O)[C@@H](CC(=O)N1CCC(N2CCCCC2)CC1)N1C(=O)[C@@H](N2C(=O)OC[C@@H]2c2ccccc2)[C@H]1/C=C/c1cccc(Cl)c1)c1ccccc1 | 1.45% (active) |
